# This is a sample that favours compounds with a hit; in the whole collection about 3.1% have one here.
# ATG4B inh: ATG4B protease inhibitors, primary screen, biochemical, fluorescence, uHTS; ATG4B cleavage of LC3-PLA2, NBD-HPC fluorescence, 1 h; Cysteine protease ATG4B (Homo sapiens), Q9Y4P1; inhibition, % at 8.33 µM; 0.51% of 340,000 active; AID 504462, 2011; in the data active = inhibition above about 40%
# Target sequence (Q9Y4P1 whole entry, looked up): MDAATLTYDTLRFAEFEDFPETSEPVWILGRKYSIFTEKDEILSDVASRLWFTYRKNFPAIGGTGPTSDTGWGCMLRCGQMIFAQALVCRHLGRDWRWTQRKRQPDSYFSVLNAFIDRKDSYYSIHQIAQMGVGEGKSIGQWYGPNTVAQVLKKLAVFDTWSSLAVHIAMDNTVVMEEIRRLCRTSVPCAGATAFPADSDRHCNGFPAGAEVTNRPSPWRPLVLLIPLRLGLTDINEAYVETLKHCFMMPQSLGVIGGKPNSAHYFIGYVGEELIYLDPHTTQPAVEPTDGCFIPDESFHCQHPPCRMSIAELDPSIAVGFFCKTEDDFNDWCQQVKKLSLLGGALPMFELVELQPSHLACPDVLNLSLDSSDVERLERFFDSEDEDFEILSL
# PREPL inh: PREPL enzyme inhibitors, primary screen, biochemical, fluorescence polarization | recombinant PREPL, fluorescence polarization activity-based probe | inhibition, % at 5.96 µM | 0.68% of 320,000 active; in the data active = inhibition above about 43%;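 also: 0% = enzyme with DMSO and 100% = wells lacking enzyme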
# MEKK3 PB1 HTS: modulators of MEKK3-MEK5 PB1 binding, primary screen, biochemical, wildtype MEKK3, multiplex bead flow cytometry, Alexa488-MEK5; bead-based flow cytometry, Alexa488-MEK5 binding to MEKK3; actives lie on both sides; 0 = blocked by unlabeled MEK5, 100 = vehicle; binding response (% of control), % at 10 µM; 1.4% of 290,000 active; AID 1529, 2009;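 active = binding response more than 3 SD above or below the average of its plate-row segment, actives on both sides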;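 also: Alexa488 bead fluorescence after subtracting the streptavidin-only scavenger bead signal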
# MEKK2wt PB1 HTS: modulators of MEK5 binding to wildtype MEKK2, primary screen, biochemical, multiplex bead flow cytometry, Alexa488-MEK5; binding response (% of control), % at 10 µM; 1.1% of 290,000 active; AID 1531, 2009; Mitogen-activated protein kinase kinase kinase 2 (Homo sapiens), Q9Y2U5; Alexa488-MEK5 binding to MEKK2 WT; actives lie on both sides; in the data active = binding response below about 67% or above about 130%
# UBC13 polyUb: UBC13 polyubiquitin chain formation inhibitors, primary screen, biochemical, TR-FRET, uHTS | Ubiquitin-conjugating enzyme E2 N (Homo sapiens), P61088 | inhibition, % at 20 µM | 0.47% of 330,000 active; in the data active = inhibition above about 45%, passing the limit was not always enough
# Target sequence (P61088 whole entry, looked up): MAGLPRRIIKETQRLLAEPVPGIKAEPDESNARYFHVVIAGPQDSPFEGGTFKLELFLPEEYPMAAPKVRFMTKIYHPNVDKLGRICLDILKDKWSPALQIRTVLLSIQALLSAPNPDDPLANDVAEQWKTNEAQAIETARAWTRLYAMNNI
# MEKK2 mut-MEK5: MEK5 binding signal on mutant MEKK2 PB1, primary screen, biochemical, multiplex bead flow cytometry, Alexa488-MEK5; percent response, % at 10 µM; 0.35% of 290,000 active; Alexa488-MEK5 binding to MEKK2 mutant; in the data active = percent response above about 24%, passing the limit was not always enough
# MEKK2wt confirm: modulators of MEK5 binding to wildtype MEKK2, confirmation, biochemical, single concentration, multiplex bead flow cytometry; 2.4% of 5,900 active; shares compounds with MEKK3 PB1 HTS; Alexa488-MEK5 binding to MEKK2 WT; actives lie on both sides; binding response (% of control), % at 10 µM; in the data active = binding response below about 16% or above about 210%; inactive = in between
# MEKK2mut-MEK5: mutant MEKK2 PB1-MEK5 binding signal retest – biochemical, single concentration, multiplex bead flow cytometry, confirmation; shares compounds with MEKK3 PB1 HTS; Alexa488-MEK5 binding to MEKK2 mutant; percent response, % at 10 µM; 2% of 5,900 active; in the data active = percent response mostly above about 71%, no sharp cut-off; inactive = mostly below about 38%;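 also: higher means compound restores mutant binding toward wildtype level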
# MEKK3 confirm: MEKK3 wild-type PB1 binding to MEK5, inhibitors, confirmation, biochemical, bead multiplex flow cytometry, single concentration, wildtype | AID 1894, 2009 | 1.8% of 5,900 active | binding response (% of control), % at 10 µM | Alexa488-MEK5 binding to MEKK3; hits give low values | shares compounds with MEKK3 PB1 HTS;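 active = binding response below 72% of control, or above a set upper limit, though filed actives all read lower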;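 also: 100% = DMSO only wells and 0% = binding blocked by excess unlabeled MEK5; lower values mean stronger disruption of MEK5 binding to MEKK3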
# * marks the source's active call; other numbers are inactive results; · = no result shown; [ ] = remark or other dose.
SMILES,ATG4B inh,PREPL inh,MEKK3 PB1 HTS,MEKK2wt PB1 HTS,UBC13 polyUb,MEKK2 mut-MEK5,MEKK2wt confirm,MEKK2mut-MEK5,MEKK3 confirm
COc1ccccc1NS(=O)(=O)c1cccc(C(=O)N/N=C2\CC(=O)CC(C)(C)C2)c1,-19.9,5.5,142.0*,102.0,1.0,-1.0,102.0,2.0,102.0
COc1ccccc1CN(C)C(=O)c1ccccc1Sc1ccccc1C#N,-1.1,7.0,101.0,96.0,-4.6,8.0,·,·,·
CC(=O)Nc1ccc(S(=O)(=O)N2CCN(C(=O)c3ncoc3-c3ccc(C)cc3)CC2)cc1,-0.5,11.8,100.0,95.0,2.4,3.0,·,·,·
CC1C(c2ccc3c(c2)OCO3)c2cc3c(cc2OC1N1CCOCC1)OCO3 (stereo unspecified),6.4,·,·,·,·,·,·,·,·
CS(=O)(=O)c1ccc2nc(NC(=O)CN3C(=O)C4CC=CCC4C3=O)sc2c1 (stereo unspecified),-5.2,2.5,138.0*,115.0,1.7,5.0,105.0,-3.0,101.0
O=C(COc1ccc(F)c(Cl)c1)N1CCN(c2ccccn2)CC1,0.9,0.7,99.0,103.0,5.6,5.0,·,·,·
COc1cccc(CN(C)C(=O)CNC(=O)c2ccc3c(c2)OCO3)c1OC,-5.3,17.2,101.0,102.0,9.4,6.0,·,·,·
Cn1ccnc1C(=O)c1cc(SCC(=O)N2CCOCC2)nc2ccccc12,-18.4,-8.5,66.0,67.0,-1.5,-11.0,·,·,·
c1ccc(-c2cc(-c3ccccc3)on2)cc1,-0.7,-2.2,130.0*,129.0,2.2,27.0,109.0,15.0,107.0
COc1cc(Cl)c(C)cc1NC(=O)c1ccc(S(C)(=O)=O)cc1,-0.2,-0.8,45.0*[inhibitor],63.0,-1.4,-25.0,94.0,-6.0,96.0
Cc1cc(C(=O)COC(=O)Cc2n[nH]c(=O)c3ccccc23)c(C)n1-c1ccc2c(c1)OCO2,-14.0,-0.9,139.0*,105.0,-9.6,2.0,110.0,6.0,104.0
CNCCCCOc1ccccc1Cc1ccccc1,·,-7.3,104.0,125.0,14.2,6.0,·,·,·
O=C1NC(c2ccccc2)=N/C1=C/c1ccco1,-9.8,1.5,138.0*,111.0,0.1,2.0,104.0,0.0,101.0
CC(CN1CCOCC1)C(=O)O (stereo unspecified),-5.1,-0.2,126.0*,127.0,-0.9,11.0,97.0,-2.0,101.0
O=C(C1=C[C@H](c2ccccc2)C[C@H](OCCCCO)O1)N1CCN(Cc2ccc3c(c2)OCO3)CC1,0.1,22.3,94.0,94.0,9.4,-2.0,·,·,·
COc1ccc(-c2nnn(CC(=O)c3ccc4c(c3)OCCO4)n2)cc1OC,-10.1,-0.6,123.0*,103.0,-6.2,6.0,106.0,5.0,104.0
COc1ccc(CCNC(=O)CSc2nc(=O)[nH]c3c2CCC3)cc1OC,-5.3,2.0,·,·,0.2,·,·,·,·
CCN(CC)S(=O)(=O)c1ccc(OCC(=O)NCc2ccccc2)cc1,-13.5,3.8,27.0*[inhibitor],38.0*[inhibitor],6.3,-19.0,98.0,-4.0,102.0
Cc1nc2cc(NC(=O)COc3ccc(C#N)cc3)ccc2n1-c1ccccc1,-21.1,-1.4,2.0*[inhibitor],2.0*[inhibitor],11.4,-16.0,98.0,-3.0,101.0
CCOC(=O)c1c(CSc2ccccc2)n(C)c2ccc(O)c(CN3CCOCC3)c12,-5.7,29.2,103.0,107.0,33.1,2.0,·,·,·
COc1cccc(CNc2cc(C)ccn2)c1O,-0.7,14.5,100.0,100.0,10.3,27.0*,97.0,-10.0,98.0
O=C(C[n+]1cc(-c2ccc(Cl)cc2)n2c1CCC2)Nc1nc(-c2ccc(F)cc2)cs1,-2.8,-32.7,118.0,177.0*,23.5,35.0,197.0,47.0,101.0
CC(C)(C)S(=O)N1Cc2cc(CO)ccc2[C@@H]1CCO (stereo partly specified),11.9,·,·,·,·,·,·,·,·
Fc1ccc(-c2cc3nc(-c4ccccc4)cc(N4CCN(CCN5CCOCC5)CC4)n3n2)cc1,-21.0,·,100.0,127.0,·,9.0,·,·,·
O=C(N/N=C/c1c(O)n(-c2ccccc2Cl)c(=O)c2ccccc12)C1COc2ccccc2O1 (stereo unspecified),12.9,2.2,137.0*,103.0,-10.1,0.0,100.0,-1.0,102.0
SMILES,ATG4B inh,PREPL inh,MEKK3 PB1 HTS,MEKK2wt PB1 HTS,UBC13 polyUb,MEKK2 mut-MEK5,MEKK2wt confirm,MEKK2mut-MEK5,MEKK3 confirm
CCN1C(=O)C(=O)N(Cc2ccc(OC)c(F)c2)C1=O,-9.0,-2.5,102.0,98.0,1.9,1.0,·,·,·
COCCNC(=O)CSc1nc(-c2ccc(OC)c(OC)c2)cc(C(F)(F)F)n1,-5.9,5.4,79.0*[inhibitor],87.0,-2.0,-12.0,93.0,0.0,89.0
COC(=O)Cn1c(=NC(=O)c2cc(OC)cc(OC)c2)sc2cc(OC)ccc21,-10.2,-10.2,130.0*,103.0,22.9,0.0,99.0,-10.0,105.0
Cn1c(CCn2ccccc2=O)nc2cc(NC(=O)COc3ccccc3)ccc21,-5.4,11.4,101.0,101.0,-21.0,1.0,·,·,·
CCCCN(CC)CCNC(=O)c1cn(C)c(=O)c2c1c1ccccc1n2C,-1.0,2.2,105.0,110.0,4.5,7.0,·,·,·
Cn1c(=O)c2cc(S(=O)(=O)NC(Cc3ccccc3)C(=O)NCC3CCCO3)ccc2n(C)c1=O (stereo unspecified),-6.4,2.4,138.0*,123.0,-3.5,4.0,96.0,-4.0,97.0
Cc1ccc(NC(=O)CSc2nnc(COc3ccc(C#N)cc3)n2-c2ccccc2)cc1C,-19.4,-11.0,1.0*[inhibitor],1.0*[inhibitor],8.8,-16.0,99.0,-4.0,95.0
O=C(O)C1CC=CCC1C(=O)Nc1ccccc1 (stereo unspecified),-7.1,-7.1,98.0,102.0,5.9,2.0,·,·,·
Cc1ccccc1Nc1nnc(SCC(=O)Nc2ccccc2[N+](=O)[O-])s1,24.4,0.5,133.0*,105.0,-16.8,0.0,96.0,-1.0,102.0
O=C(CC1C(=O)NCCN1CC1CCCCC1)NCCc1ccc(F)cc1 (stereo unspecified),-5.2,27.9,112.0,139.0*,13.4,-3.0,138.0,57.0,108.0
CCOC(=O)c1cnn(-c2nc(CC)nc3sc4c(c23)CCC4)c1N,-3.4,-1.3,99.0,96.0,3.2,-1.0,·,·,·

# Bioassay records from PubChem BioAssay.
